Measured values reported in ChEMBL document CHEMBL1961873, “Compounds: GSK PKIS; Assays: Nanosyn kinase panel” (2012).

What was measured:
[1] = target: High affinity nerve growth factor receptor (Homo sapiens) (UniProt P04629); conditions: at 1 µM;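 note: each value is the mean percent inhibition of TRKA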
[2] = target: BDNF/NT-3 growth factors receptor (Homo sapiens) (UniProt Q16620); conditions: at 0.1 µM
[3] = target: BDNF/NT-3 growth factors receptor (Homo sapiens) (UniProt Q16620); conditions: at 1 µM
[4] = target: NT-3 growth factor receptor (Homo sapiens) (UniProt Q16288); conditions: at 0.1 µM
Chain of NT-3 growth factor receptor (Homo sapiens) (Q16288 32-839 limits assumed): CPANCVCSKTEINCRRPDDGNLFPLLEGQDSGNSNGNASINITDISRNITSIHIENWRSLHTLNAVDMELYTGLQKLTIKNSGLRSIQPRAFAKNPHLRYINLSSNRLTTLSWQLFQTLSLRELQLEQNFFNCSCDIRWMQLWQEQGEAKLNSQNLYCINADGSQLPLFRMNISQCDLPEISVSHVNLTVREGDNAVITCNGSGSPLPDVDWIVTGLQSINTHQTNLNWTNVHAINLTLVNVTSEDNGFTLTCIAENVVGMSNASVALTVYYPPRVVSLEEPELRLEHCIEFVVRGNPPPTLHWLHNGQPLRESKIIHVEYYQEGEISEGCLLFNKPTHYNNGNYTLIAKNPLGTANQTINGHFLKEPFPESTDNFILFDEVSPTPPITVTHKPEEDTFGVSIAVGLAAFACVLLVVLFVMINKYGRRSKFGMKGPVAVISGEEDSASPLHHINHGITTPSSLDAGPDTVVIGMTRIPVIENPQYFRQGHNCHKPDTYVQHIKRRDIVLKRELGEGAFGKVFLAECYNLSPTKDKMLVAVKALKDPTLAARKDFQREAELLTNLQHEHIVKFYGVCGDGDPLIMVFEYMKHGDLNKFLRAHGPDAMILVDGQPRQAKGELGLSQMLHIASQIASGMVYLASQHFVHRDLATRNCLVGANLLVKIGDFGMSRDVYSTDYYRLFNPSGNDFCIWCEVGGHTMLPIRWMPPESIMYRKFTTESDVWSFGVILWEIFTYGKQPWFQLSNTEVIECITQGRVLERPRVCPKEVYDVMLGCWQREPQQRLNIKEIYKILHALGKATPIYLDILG

[5] = target: NT-3 growth factor receptor (Homo sapiens) (UniProt Q16288); conditions: at 1 µM
[6] = target: T1, Tyrosine-protein kinase TXK (Homo sapiens) (UniProt P42681); conditions: at 0.1 µM
T1 sequence (whole entry): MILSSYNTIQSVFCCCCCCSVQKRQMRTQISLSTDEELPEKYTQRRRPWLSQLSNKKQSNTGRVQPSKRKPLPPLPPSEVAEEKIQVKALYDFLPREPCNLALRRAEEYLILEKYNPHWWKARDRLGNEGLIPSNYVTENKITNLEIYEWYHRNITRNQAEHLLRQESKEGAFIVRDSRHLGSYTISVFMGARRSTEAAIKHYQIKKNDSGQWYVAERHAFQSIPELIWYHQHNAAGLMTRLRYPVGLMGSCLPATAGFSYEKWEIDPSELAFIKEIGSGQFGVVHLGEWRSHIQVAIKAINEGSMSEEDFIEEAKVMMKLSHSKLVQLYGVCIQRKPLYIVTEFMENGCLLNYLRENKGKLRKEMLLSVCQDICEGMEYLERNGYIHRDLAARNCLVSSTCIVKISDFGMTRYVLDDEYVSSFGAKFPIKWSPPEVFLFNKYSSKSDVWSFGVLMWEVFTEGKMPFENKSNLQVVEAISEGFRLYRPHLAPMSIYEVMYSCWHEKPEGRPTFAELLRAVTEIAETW

[7] = target: T1, Tyrosine-protein kinase TXK (Homo sapiens); conditions: at 1 µM
[8] = target: Non-receptor tyrosine-protein kinase TYK2 (Homo sapiens) (UniProt P29597); conditions: at 0.1 µM;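 note: each value is a mean of the inhibition readings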
Chain of Non-receptor tyrosine-protein kinase TYK2 (Homo sapiens) (P29597 whole entry): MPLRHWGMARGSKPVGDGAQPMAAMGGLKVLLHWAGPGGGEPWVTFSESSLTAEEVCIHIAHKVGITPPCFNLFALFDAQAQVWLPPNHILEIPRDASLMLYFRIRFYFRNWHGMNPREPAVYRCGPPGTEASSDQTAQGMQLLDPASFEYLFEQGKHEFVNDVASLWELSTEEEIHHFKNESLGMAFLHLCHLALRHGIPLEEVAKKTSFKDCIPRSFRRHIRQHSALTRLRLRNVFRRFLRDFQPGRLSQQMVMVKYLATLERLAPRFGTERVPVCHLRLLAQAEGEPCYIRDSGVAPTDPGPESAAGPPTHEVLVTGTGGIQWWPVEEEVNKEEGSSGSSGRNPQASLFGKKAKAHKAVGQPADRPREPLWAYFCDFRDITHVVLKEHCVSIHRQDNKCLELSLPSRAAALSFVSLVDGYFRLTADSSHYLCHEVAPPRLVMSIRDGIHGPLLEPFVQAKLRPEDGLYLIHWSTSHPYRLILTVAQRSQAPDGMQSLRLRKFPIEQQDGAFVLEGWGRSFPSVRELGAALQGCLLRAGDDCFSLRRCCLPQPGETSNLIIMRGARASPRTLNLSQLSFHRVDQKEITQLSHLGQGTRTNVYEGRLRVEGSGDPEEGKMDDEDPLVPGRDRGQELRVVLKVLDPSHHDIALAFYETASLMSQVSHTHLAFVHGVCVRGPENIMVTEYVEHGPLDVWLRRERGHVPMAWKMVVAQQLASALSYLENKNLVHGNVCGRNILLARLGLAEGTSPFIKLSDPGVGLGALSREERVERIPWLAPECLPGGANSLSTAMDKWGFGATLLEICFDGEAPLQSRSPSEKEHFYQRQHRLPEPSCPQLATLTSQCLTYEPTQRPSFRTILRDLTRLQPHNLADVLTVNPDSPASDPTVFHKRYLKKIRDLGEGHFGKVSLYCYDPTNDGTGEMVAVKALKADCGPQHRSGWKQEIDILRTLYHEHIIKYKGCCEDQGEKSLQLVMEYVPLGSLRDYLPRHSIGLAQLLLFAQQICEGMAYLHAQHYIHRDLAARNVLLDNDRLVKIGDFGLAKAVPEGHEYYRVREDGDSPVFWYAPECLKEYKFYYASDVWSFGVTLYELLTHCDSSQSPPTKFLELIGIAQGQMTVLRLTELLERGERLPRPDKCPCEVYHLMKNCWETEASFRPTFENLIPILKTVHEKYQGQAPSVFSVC

[9] = target: T2, Dual specificity protein kinase TTK (Homo sapiens) (UniProt P33981); conditions: at 1 µM;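 note: reported figures are mean TTK inhibition at 1 µM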
T2 sequence (whole entry): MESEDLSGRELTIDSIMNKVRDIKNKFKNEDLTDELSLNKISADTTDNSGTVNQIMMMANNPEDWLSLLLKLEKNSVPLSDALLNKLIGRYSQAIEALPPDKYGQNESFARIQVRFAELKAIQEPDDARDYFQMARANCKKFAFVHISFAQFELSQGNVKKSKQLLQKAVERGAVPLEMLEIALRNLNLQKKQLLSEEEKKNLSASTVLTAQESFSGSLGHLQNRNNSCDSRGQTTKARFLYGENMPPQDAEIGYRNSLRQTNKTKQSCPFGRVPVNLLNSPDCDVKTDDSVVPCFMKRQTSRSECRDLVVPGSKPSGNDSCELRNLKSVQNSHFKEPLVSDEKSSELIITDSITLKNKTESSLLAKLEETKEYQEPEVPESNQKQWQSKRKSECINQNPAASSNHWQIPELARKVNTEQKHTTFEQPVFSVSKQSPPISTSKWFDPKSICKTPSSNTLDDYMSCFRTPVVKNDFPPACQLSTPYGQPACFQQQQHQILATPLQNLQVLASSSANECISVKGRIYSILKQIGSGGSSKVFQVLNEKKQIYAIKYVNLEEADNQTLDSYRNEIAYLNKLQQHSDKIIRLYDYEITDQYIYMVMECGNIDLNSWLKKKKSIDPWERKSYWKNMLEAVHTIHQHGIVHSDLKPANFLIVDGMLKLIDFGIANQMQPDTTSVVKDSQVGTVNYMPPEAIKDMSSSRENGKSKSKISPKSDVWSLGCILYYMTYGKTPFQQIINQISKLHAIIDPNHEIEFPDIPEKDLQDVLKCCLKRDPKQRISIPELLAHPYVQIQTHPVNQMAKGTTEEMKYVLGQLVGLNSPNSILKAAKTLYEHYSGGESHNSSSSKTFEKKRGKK

[10] = target: T3, Aurora kinase A (Homo sapiens) (UniProt O14965); conditions: at 0.1 µM
T3 sequence (whole entry): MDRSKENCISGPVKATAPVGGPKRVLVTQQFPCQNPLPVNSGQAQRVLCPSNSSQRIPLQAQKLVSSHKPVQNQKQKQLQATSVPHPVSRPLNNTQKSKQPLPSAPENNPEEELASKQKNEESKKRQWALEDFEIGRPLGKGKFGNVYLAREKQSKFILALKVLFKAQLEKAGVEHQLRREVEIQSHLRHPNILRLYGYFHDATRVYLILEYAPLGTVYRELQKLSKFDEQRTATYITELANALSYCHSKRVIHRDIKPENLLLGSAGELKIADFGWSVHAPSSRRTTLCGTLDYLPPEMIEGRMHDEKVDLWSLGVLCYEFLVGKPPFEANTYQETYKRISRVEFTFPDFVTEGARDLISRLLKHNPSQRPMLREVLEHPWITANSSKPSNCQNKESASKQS

[11] = target: T3, Aurora kinase A (Homo sapiens); conditions: at 1 µM
[12] = target: Aurora kinase B (Homo sapiens) (UniProt Q96GD4); conditions: at 0.1 µM
[13] = target: Aurora kinase B (Homo sapiens) (UniProt Q96GD4); conditions: at 1 µM
[14] = target: T4, Aurora kinase C (Homo sapiens) (UniProt Q9UQB9); conditions: at 0.1 µM
T4 sequence (whole entry): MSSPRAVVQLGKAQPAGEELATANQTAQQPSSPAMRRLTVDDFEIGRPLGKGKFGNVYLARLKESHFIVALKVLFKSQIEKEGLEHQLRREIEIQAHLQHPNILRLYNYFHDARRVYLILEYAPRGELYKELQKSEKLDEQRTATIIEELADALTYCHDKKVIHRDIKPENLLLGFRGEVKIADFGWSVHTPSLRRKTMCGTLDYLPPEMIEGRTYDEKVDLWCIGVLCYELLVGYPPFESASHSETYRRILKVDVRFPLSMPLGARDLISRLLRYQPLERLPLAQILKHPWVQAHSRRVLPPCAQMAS

[15] = target: T4, Aurora kinase C (Homo sapiens); conditions: at 1 µM
[16] = target: Serine/threonine-protein kinase 10 (Homo sapiens) (UniProt O94804); conditions: at 0.1 µM
[17] = target: Serine/threonine-protein kinase 10 (Homo sapiens) (UniProt O94804); conditions: at 1 µM
[18] = target: T5, Mitogen-activated protein kinase kinase kinase kinase 2 (Homo sapiens) (UniProt Q12851); conditions: at 0.1 µM
T5 sequence (whole entry): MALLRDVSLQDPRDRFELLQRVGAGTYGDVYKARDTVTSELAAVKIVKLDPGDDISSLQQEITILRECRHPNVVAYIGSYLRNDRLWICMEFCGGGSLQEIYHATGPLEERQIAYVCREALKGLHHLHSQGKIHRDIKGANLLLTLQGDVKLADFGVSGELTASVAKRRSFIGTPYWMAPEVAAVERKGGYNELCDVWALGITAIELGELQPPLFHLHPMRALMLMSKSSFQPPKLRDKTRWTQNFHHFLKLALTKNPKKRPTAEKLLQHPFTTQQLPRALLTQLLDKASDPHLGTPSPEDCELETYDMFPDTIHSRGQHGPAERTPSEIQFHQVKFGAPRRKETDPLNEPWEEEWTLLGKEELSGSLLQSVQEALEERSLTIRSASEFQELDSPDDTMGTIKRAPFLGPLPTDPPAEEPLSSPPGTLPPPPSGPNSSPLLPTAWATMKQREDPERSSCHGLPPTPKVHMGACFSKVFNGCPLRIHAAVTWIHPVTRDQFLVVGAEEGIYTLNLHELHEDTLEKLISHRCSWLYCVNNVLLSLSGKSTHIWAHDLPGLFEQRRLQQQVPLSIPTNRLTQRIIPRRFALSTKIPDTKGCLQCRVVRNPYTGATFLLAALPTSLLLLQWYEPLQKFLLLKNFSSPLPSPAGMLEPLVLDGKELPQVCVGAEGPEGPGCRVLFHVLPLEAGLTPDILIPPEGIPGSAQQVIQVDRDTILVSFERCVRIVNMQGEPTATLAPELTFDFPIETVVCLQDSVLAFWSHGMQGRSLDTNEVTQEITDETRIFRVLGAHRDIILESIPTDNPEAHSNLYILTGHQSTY

[19] = target: T5, Mitogen-activated protein kinase kinase kinase kinase 2 (Homo sapiens); conditions: at 1 µM
[20] = target: Mitogen-activated protein kinase kinase kinase kinase 4 (Homo sapiens) (UniProt O95819); conditions: at 0.1 µM
Chain of Mitogen-activated protein kinase kinase kinase kinase 4 (Homo sapiens) (O95819 2-1239 limits assumed): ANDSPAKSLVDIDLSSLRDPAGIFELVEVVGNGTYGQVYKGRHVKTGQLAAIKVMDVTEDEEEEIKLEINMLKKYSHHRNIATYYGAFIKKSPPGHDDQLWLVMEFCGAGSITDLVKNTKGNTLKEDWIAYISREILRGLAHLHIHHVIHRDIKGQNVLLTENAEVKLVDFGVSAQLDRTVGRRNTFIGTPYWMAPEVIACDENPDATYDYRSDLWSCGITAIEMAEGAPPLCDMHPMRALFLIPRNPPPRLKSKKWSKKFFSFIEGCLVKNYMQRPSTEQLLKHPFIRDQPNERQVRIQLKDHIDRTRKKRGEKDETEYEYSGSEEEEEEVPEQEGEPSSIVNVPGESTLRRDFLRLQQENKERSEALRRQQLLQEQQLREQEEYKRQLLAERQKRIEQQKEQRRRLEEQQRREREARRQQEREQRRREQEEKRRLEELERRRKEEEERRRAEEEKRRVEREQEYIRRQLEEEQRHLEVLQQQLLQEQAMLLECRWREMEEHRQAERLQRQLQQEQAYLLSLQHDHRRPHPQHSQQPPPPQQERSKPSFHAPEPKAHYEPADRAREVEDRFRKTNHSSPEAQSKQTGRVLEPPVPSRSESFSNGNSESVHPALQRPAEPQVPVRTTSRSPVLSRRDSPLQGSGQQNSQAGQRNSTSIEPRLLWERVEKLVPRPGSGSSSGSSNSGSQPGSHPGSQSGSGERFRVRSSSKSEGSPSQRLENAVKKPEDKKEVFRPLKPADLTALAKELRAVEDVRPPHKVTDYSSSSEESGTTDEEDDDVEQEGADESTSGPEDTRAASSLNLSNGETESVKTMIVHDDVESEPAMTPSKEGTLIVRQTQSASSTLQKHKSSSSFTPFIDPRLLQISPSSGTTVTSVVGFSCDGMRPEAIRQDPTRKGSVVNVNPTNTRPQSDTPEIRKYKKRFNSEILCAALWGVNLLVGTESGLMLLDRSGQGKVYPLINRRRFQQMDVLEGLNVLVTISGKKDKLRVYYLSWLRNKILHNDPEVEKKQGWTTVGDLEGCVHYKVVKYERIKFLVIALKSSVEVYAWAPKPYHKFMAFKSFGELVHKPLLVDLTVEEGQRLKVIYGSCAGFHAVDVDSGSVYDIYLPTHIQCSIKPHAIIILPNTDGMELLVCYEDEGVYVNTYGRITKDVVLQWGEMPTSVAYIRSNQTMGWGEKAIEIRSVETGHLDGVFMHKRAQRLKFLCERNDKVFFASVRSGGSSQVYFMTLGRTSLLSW

Chain of BDNF/NT-3 growth factors receptor (Homo sapiens) (Q16620 32-822 limits assumed): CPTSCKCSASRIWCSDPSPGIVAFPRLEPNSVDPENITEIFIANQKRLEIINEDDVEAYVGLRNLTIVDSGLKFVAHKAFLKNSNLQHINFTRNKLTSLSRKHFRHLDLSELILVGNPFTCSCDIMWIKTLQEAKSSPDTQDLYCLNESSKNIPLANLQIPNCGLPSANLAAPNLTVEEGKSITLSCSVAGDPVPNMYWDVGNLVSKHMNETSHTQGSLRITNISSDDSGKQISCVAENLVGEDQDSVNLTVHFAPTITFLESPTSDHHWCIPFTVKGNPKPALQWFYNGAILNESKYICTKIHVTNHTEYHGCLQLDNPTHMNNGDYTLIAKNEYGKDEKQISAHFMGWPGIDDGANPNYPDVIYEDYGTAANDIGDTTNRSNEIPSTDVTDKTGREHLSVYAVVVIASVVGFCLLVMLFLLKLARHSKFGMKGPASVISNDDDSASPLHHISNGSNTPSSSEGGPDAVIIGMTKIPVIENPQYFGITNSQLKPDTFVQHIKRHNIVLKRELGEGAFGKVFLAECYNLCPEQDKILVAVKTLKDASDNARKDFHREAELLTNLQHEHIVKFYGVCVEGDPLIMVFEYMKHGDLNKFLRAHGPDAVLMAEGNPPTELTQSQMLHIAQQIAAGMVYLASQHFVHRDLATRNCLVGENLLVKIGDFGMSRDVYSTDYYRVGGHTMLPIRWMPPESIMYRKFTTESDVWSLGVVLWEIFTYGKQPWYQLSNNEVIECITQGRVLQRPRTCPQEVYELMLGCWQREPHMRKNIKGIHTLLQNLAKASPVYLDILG
Chain of High affinity nerve growth factor receptor (Homo sapiens) (P04629 33-796 limits assumed): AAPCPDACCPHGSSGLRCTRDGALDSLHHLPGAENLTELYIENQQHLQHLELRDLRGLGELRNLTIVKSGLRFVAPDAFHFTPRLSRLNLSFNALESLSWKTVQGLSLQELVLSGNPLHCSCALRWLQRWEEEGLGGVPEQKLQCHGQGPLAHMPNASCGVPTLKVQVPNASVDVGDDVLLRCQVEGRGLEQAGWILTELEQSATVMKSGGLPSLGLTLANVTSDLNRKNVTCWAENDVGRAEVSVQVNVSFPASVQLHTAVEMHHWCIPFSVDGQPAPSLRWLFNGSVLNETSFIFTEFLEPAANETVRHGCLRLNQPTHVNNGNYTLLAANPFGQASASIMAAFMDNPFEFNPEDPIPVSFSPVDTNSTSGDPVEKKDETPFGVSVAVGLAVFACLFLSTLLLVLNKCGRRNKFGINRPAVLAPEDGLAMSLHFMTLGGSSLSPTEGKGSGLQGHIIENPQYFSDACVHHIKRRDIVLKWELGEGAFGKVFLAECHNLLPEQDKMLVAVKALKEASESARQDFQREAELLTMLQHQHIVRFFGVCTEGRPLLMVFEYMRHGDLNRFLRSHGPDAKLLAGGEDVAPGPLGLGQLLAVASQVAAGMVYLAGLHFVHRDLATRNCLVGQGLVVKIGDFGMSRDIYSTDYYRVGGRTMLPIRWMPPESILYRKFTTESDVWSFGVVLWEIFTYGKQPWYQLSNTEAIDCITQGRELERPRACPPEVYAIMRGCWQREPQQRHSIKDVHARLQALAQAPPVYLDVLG

SMILES | inhibition [1] | inhibition [2] | inhibition [3] | inhibition [4] | inhibition [5] | inhibition [6] | inhibition [7] | inhibition [8] | inhibition [9] | inhibition [10] | inhibition [11] | inhibition [12] | inhibition [13] | inhibition [14] | inhibition [15] | inhibition [16] | inhibition [17] | inhibition [18] | inhibition [19] | inhibition [20]
Fc1ccc(-c2nc3n(c2-c2ccncc2)CCS3)cc1 | 1.45% | 2.62% | 0.16% | 2.96% | 3.11% | -0.13% | -0.14% | -8.34% | 9.6% | -1.28% | 1.43% | -0.42% | 2.92% | -1.97% | 13.6% | 1.88% | 6.87% | 1.36% | 6.73% | 5.82%
CCc1ccc(Oc2nccc(-c3c(-c4ccc(F)cc4)ncn3C3CCNCC3)n2)cc1 | 3.03% | 1.6% | 2.36% | 1.82% | 3.29% | 6.85% | 4.56% | 1.68% | 4.86% | 3.7% | 2.66% | 3.48% | 2.75% | 1.29% | 3.88% | 4.86% | 8.03% | 1.71% | 15.4% | 2.58%
O=C1NC(=O)C(c2cccc(Cl)c2)=C1Nc1ccc(Cl)c(C(=O)O)c1 | -0.54% | 0.88% | 1.89% | 1.02% | 2.72% | 2.81% | 2.53% | -0.74% | 9.31% | 2.92% | 8.62% | 0.94% | 8.32% | 5.84% | -0.75% | 4.75% | 6.92% | 0.39% | 2.05% | 2.67%
COc1cc2ncn(-c3cc(OCc4ccccc4C(F)(F)F)c(C(C)=O)s3)c2cc1OC | 1.61% | 1.74% | 2.56% | 0.64% | 4.16% | -0.06% | 5.24% | -1.78% | 8.19% | 2.64% | 4.46% | 7.82% | 9.68% | 3% | 11.9% | 10.5% | 42.8% | 2.18% | 7.42% | 4.05%
COc1cccc(-n2cnc3c(N/N=C/c4ccncc4)ncnc32)c1 | 7.04% | 0.22% | 6.69% | 0.58% | 9.77% | -1.8% | 4.69% | 3.07% | 5.77% | -0.8% | 13% | 0.64% | 7.54% | 0.73% | -1.49% | 4.49% | 16.3% | 1.19% | 1.25% | 1.22%
CCC(=O)Nc1ccc(C)c(-c2ccc(C(=O)NCC3CC3)cc2)c1 | 4.19% | 2.75% | 2.88% | 2.19% | 2.2% | 2.71% | 1.4% | -2.17% | 8.22% | 1.72% | 4.11% | -0.16% | 3.49% | -1.01% | 3.82% | 1.74% | 5.36% | 0.41% | 1.16% | 4.98%
NS(=O)(=O)c1ccc(Nc2cc(-c3ccc(O)c(F)c3)n[nH]2)cc1 | 36.2% | 6.06% | 36.7% | 10.5% | 47.7% | -1.15% | -0.33% | 0.21% | 10% | -2.14% | 37.3% | 0.09% | 19.4% | -0.76% | 22.4% | -0.42% | 16.4% | 0.41% | 6.09% | 18.7%
